In PubChem BioAssay AID1159580 (chemical genetic matrix, 2015):
Screen size: about 5,500 compounds; about 2,000 (36%) were called active. Roughly 18% stayed inconclusive and do not appear here. Rule as the data show it: active = normalized growth mostly below about 0.91 (no sharp cut-off); inconclusive = no clear call, values can overlap the other calls; inactive = mostly above about 0.92. This is one part of the list.

Test: chemical genetic growth profiling, strain panel (AID 1159580);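 also: tested at 20 µM; growth read once vehicle control cultures reached saturation at 30 °C; 1 = growth at the plate median or of vehicle wells; lower values mean less growth of the strain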
Settings: growth OD

Measured: normalized growth

O=C(O)c1ccccc1C(=O)Nc1ccc(S(=O)(=O)Nc2nccs2)cc1
inactive: S. cerevisiae deletion strains, locus YJR066W, strain TOR1, hits give low values 0.983 | S. cerevisiae deletion strains, locus YJR075W, strain HOC1, hits give low values 1.02 | S. cerevisiae deletion strains, locus YKL009W, strain mrt4, hits give low values 1.03 | S. cerevisiae deletion strains, locus YKL068W, hits give low values 0.987 | S. cerevisiae deletion strains, locus YKL085W, strain MDH1 (second series), hits give low values 0.984 | S. cerevisiae deletion strains, locus YKL085W, strain MDH1, hits give low values 0.984 | S. cerevisiae deletion strains, locus YKL160W, strain elf1, hits give low values 0.972 | S. cerevisiae deletion strains, locus YKL190W, strain CNB1, hits give low values 1 | S. cerevisiae deletion strains, locus YKR001C, strain vps1, hits give low values 1 | S. cerevisiae deletion strains, locus YKR026C, strain gcn3, hits give low values 0.981 | S. cerevisiae deletion strains, locus YKR091W, strain srl3, hits give low values 0.984 | S. cerevisiae deletion strains, locus YLL001W, strain dnm1, hits give low values 0.966 | S. cerevisiae deletion strains, locus YLL026W, hits give low values 0.988 | S. cerevisiae deletion strains, locus YLL041C, strain sdh2, hits give low values 0.969 | S. cerevisiae deletion strains, locus YLR027C, strain aat2, hits give low values 0.982 | S. cerevisiae deletion strains, locus YLR039C, strain RIC1, hits give low values 1 | S. cerevisiae deletion strains, locus YLR058C, strain SHM2, hits give low values 1.01 | S. cerevisiae deletion strains, locus YLR102C, strain apc9, hits give low values 0.99 | S. cerevisiae deletion strains, locus YLR113W, strain HOG1, hits give low values 1 | S. cerevisiae deletion strains, locus YLR221C, strain rsa3, hits give low values 0.95 | S. cerevisiae deletion strains, locus YLR258W, strain gsy2, hits give low values 0.986 | S. cerevisiae deletion strains, locus YLR262C, strain YPT6 (second series), hits give low values 1 | S. cerevisiae deletion strains, locus YLR262C, strain YPT6, hits give low values 1.03 | S. cerevisiae deletion strains, locus YLR268W, strain sec22, hits give low values 0.998 | S. cerevisiae deletion strains, locus YLR320W, strain mms22, hits give low values 0.976 | S. cerevisiae deletion strains, locus YLR330W, strain CHS5, hits give low values 1 | S. cerevisiae deletion strains, locus YLR342W, strain FKS1 (second series), hits give low values 0.994 | S. cerevisiae deletion strains, locus YLR342W, strain FKS1, hits give low values 0.99 | S. cerevisiae deletion strains, locus YLR357W, strain rsc2, hits give low values 0.975 | S. cerevisiae deletion strains, locus YLR370C, strain arc18, hits give low values 0.959 | S. cerevisiae deletion strains, locus YLR371W, strain rom2, hits give low values 0.998 | S. cerevisiae deletion strains, locus YLR384C, strain iki3, hits give low values 0.976 | S. cerevisiae deletion strains, locus YLR418C, strain cdc73, hits give low values 0.992 | S. cerevisiae deletion strains, locus YML016C, strain PPZ1, hits give low values 0.995 | S. cerevisiae deletion strains, locus YML032C, strain rad52, hits give low values 0.994 | S. cerevisiae deletion strains, locus YML120C, strain ndi1, hits give low values 0.969 | S. cerevisiae deletion strains, locus YML124C, strain tub3, hits give low values 0.992 | S. cerevisiae deletion strains, locus YMR058W, strain fet3, hits give low values 0.98 | S. cerevisiae deletion strains, locus YMR078C, strain ctf18, hits give low values 0.99 | S. cerevisiae deletion strains, locus YMR125W, strain sto1, hits give low values 0.96 | S. cerevisiae deletion strains, locus YMR129W, hits give low values 0.989 | S. cerevisiae deletion strains, locus YMR205C, strain PFK2, hits give low values 0.965 | S. cerevisiae deletion strains, locus YMR223W, strain ubp8, hits give low values 0.998 | S. cerevisiae deletion strains, locus YMR231W, strain pep5, hits give low values 0.974 | S. cerevisiae deletion strains, locus YMR307W, strain GAS1, hits give low values 0.973 | S. cerevisiae deletion strains, locus YNL067W, strain RPL9B, hits give low values 1.01 | S. cerevisiae deletion strains, locus YNL071W, strain lat1, hits give low values 0.987 | S. cerevisiae deletion strains, locus YNL128W, strain TEP1, hits give low values 1.02 | S. cerevisiae deletion strains, locus YNL183C, strain NPR1, hits give low values 0.975 | S. cerevisiae deletion strains, locus YNL209W, strain ssb2, hits give low values 0.989 | S. cerevisiae deletion strains, locus YNL233W, strain BNI4, hits give low values 1.01 | S. cerevisiae deletion strains, locus YNL248C, strain rpa49, hits give low values 0.97 | S. cerevisiae deletion strains, locus YNL250W, strain rad50, hits give low values 1 | S. cerevisiae deletion strains, locus YNL271C, strain bni1, hits give low values 0.982 | S. cerevisiae deletion strains, locus YNL298W, strain CLA4, hits give low values 0.995 | S. cerevisiae deletion strains, locus YNL307C, strain MCK1, hits give low values 1 | S. cerevisiae deletion strains, locus YNL322C, strain KRE1 (second series), hits give low values 0.945 | S. cerevisiae deletion strains, locus YNL322C, strain KRE1, hits give low values 1.01 | S. cerevisiae deletion strains, locus YNR049C, strain mso1, hits give low values 0.976 | S. cerevisiae deletion strains, locus YNR052C, strain pop2, hits give low values 0.994 | S. cerevisiae deletion strains, locus YOL006C, strain TOP1, hits give low values 1.02 | S. cerevisiae deletion strains, locus YOL012C, strain htz1 0.647 | S. cerevisiae deletion strains, locus YOL147C, strain pex11, hits give low values 0.987 | S. cerevisiae deletion strains, locus YOR001W, strain rrp6, hits give low values 0.999 | S. cerevisiae deletion strains, locus YOR061W, strain CKA2, hits give low values 1 | S. cerevisiae deletion strains, locus YOR069W, strain VPS5, hits give low values 1 | S. cerevisiae deletion strains, locus YOR070C, strain gyp1, hits give low values 0.976 | S. cerevisiae deletion strains, locus YOR080W, strain dia2, hits give low values 0.973 | S. cerevisiae deletion strains, locus YOR083W, strain WHI5, hits give low values 0.983 | S. cerevisiae deletion strains, locus YOR106W, strain vam3, hits give low values 0.972 | S. cerevisiae deletion strains, locus YOR136W, strain idh2, hits give low values 1 | S. cerevisiae deletion strains, locus YOR144C, strain elg1, hits give low values 0.993 | S. cerevisiae deletion strains, locus YOR184W, strain ser1, hits give low values 1 | S. cerevisiae deletion strains, locus YOR231W, strain MKK1, hits give low values 1.04 | S. cerevisiae deletion strains, locus YOR265W, strain rbl2, hits give low values 0.99 | S. cerevisiae deletion strains, locus YOR270C, strain vph1, hits give low values 0.983 | S. cerevisiae deletion strains, locus YOR290C, strain snf2, hits give low values 0.959 | S. cerevisiae deletion strains, locus YOR316C, strain cot1, hits give low values 1.01 | S. cerevisiae deletion strains, locus YPL051W, strain arl3, hits give low values 1 | S. cerevisiae deletion strains, locus YPL078C, strain atp4, hits give low values 0.983 | S. cerevisiae deletion strains, locus YPL106C, strain sse1, hits give low values 0.936 | S. cerevisiae deletion strains, locus YPL240C, strain hsp82, hits give low values 0.979 | S. cerevisiae deletion strains, locus YPL241C, strain CIN2, hits give low values 0.999 | S. cerevisiae deletion strains, locus YPL256C, strain CLN2, hits give low values 1.02 | S. cerevisiae deletion strains, locus YPR119W, strain clb2, hits give low values 0.99 | S. cerevisiae deletion strains, locus YPR141C, strain kar3, hits give low values 0.984 | S. cerevisiae deletion strains, locus YPR163C, strain tif3, hits give low values 0.993 | S. cerevisiae deletion strains, locus YPR167C, strain met16, hits give low values 0.997 | S. cerevisiae deletion strains, strain wtn01, hits give low values 0.995 | S. cerevisiae strains, strain wild type, hits give low values 1
